Measured values reported in PubChem BioAssay (NCATS).
Inconclusive results are not listed. Active and inactive are the calls of the source. Calls come from the whole dose curve; as a rule, active = well fitted inhibition curve with a large enough effect; inconclusive = small, poorly fitted or top-dose-only effect; inactive = flat fitted curve, though single readings scatter.
% is set by controls: 0 for no effect and ±100 for the full control effect.

Each molecule was assayed against Glutathione peroxidase 1 (Homo sapiens) (UniProt P07203) (assay: Primary qHTS Assay for Inhibitors of Recombinant Selenoprotein Glutathione Peroxidase 1 (GPX1) (AID 1845191; note: nearly all actives have a fitted effect of over 65% in size)). Details: recombinant GPX1, GR-coupled NADPH fluorescence, 15 min; series mostly up to 27.7 µM; activity, negative = inhibition: at the top concentration.
Glutathione peroxidase 1 (Homo sapiens), sequence (P07203 whole entry, looked up): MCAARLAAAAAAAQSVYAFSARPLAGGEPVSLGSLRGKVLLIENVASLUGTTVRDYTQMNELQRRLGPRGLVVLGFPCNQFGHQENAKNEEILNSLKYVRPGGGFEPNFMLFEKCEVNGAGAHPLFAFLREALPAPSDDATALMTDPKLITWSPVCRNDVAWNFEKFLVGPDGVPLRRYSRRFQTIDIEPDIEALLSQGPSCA
In short: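 GPX1 10 nM, GR 100 nM, GSH 1 mM, NADPH 0.5 mM, CHP 0.5 mM (final). 30-min cpd preincubation, RT. Ex340/Em450 read t=0, t=15 min.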
With `O=C(/C=C/c1ccc(O)cc1)OCC1OC(O)C(OC2OC(CO)C(O)C(O)C2O)C(O)C1O` (stereo unspecified) the “activity, negative = inhibition” value was 4.88% (inactive). For `Cc1onc(-c2c(Cl)cccc2Cl)c1CC(=O)NCc1ccc(OCC(F)(F)F)nc1`, the “outcome” value was “inactive [at 48.8 µM]”. `CC1(C)CC[C@]2(C(=O)O[C@@H]3O[C@H](CO)[C@@H](O)[C@H](O)[C@H]3O)CC[C@]3(C)C(=CCC4[C@@]5(C)C[C@H](O)[C@H](O[C@@H]6O[C@H](C(=O)O)[C@@H](O)[C@H](O)[C@H]6O)[C@@](C)(CO)C5CC[C@]43C)C2C1` (stereo partly specified) was tested, and the “outcome” value was “inactive [at 9.52 µM]”. For `CC(=O)O[C@@H]1[C@H](O[C@@H]2O[C@H](CO)[C@@H](O)[C@H](O)[C@H]2O)[C@@H](O[C@@H]2O[C@@H](C)[C@H](O)[C@@H](O[C@@H]3O[C@H](CO)[C@@H](O)[C@H](O)[C@H]3O)[C@H]2O)[C@H](OC(=O)[C@]23CCC(C)(C)C[C@H]2C2=CCC4[C@@]5(C)C[C@H](O)[C@H](O[C@@H]6O[C@H](C(=O)O)[C@@H](O)[C@H](O)[C@H]6O)[C@@](C)(C(=O)O)C5CC[C@@]4(C)[C@]2(C)CC3)O[C@@H]1C` (stereo partly specified), the “activity, negative = inhibition” value was 1.12% [at 9.52 µM] (inactive). `COc1ccc(CCC(=O)c2c(O)cc(O[C@@H]3O[C@H](CO)[C@@H](O)[C@H](O)[C@H]3O[C@@H]3O[C@@H](C)[C@H](O)[C@@H](O)[C@H]3O)cc2O)cc1O` was tested, and the “activity, negative = inhibition” value was -18.3% [at 48.8 µM] (inactive). In the case of `O=C(/C=C/c1ccc(O)c(O)c1)O[C@H]1[C@H](OC2CCCCC2O)O[C@H](CO)[C@@H](O)[C@@H]1O` (stereo partly specified), the “outcome” value is reported as “inactive”. `CC(C)=CCC[C@](C)(O[C@@H]1O[C@H](CO)[C@@H](O)[C@H](O)[C@H]1O)[C@H]1CC[C@]2(C)[C@@H]1[C@H](O)CC1[C@@]3(C)CC[C@H](O)C(C)(C)C3[C@@H](O[C@@H]3O[C@H](CO)[C@@H](O)[C@H](O)[C@H]3O[C@@H]3O[C@@H](C)[C@H](O)[C@@H](O)[C@H]3O)C[C@]12C` (stereo partly specified) was tested, and the “activity, negative = inhibition” value was -1.47% [at 15.3 µM] (inactive). With `C/C(=C\CC[C@H](CO)[C@@H]1CC[C@]2(C)C3=C(CC[C@@]12C)[C@@]1(C)CCC(=O)C(C)(C)C1CC3)C(=O)O` (stereo partly specified) the “outcome” value was “inactive”. `C/C=C(\C)C(=O)OC[C@H]1O[C@@H](O[C@H]2[C@@H](O[C@H]3O[C@H](CO)[C@@H](O)[C@H](O)[C@H]3O[C@@H]3O[C@H](CO)[C@@H](O)[C@H](O)[C@H]3O)O[C@H](COC(=O)/C(C)=C/C)[C@@H](O)[C@@H]2O)[C@H](O)[C@@H](O)[C@@H]1O` was tested, and the “outcome” value was “inactive [at 15.3 µM]”. With `C=C1CC[C@@]2(OC1)O[C@H]1CC3C4CC=C5C[C@@H](O[C@@H]6O[C@@H](C)[C@H](O)[C@@H](O)[C@H]6O)C[C@@H](O[C@@H]6O[C@H](C)[C@H](O)[C@H](O)[C@H]6O[C@@H]6O[C@@H](C)[C@H](O)[C@@H](O)[C@H]6O)[C@]5(C)C4CC[C@]3(C)[C@H]1[C@@H]2C` (stereo partly specified) the “outcome” value was “inactive [at 15.3 µM]”. With `C=C1CC[C@@]2(OC1)O[C@H]1CC3[C@@H]4CC=C5C[C@@H](O)C[C@@H](O[C@@H]6OC[C@H](O)[C@H](O)[C@H]6O[C@@H]6O[C@@H](C)[C@H](O)[C@@H](O)[C@H]6O)[C@]5(C)C4CC[C@]3(C)[C@H]1[C@@H]2C` (stereo partly specified) the “outcome” value was “inactive [at 15.3 µM]”. `COC(=O)C[C@@H]1C(C(=O)O)=CO[C@@H](O[C@@H]2O[C@H](CO)[C@@H](O)[C@H](O)[C@H]2O)/C1=C\COC(=O)/C=C/c1ccc(O)c(OC)c1` was tested, and the “outcome” value was “inactive [at 15.3 µM]”. With `CC1CCC2(C)CCC3(C)C(=CCC4C5(C)CCC(O)C(C)(C(=O)O)C5CCC43C)C2C1C` (stereo unspecified) the “activity, negative = inhibition” value was 4.27% (inactive). In the case of `COc1c2c(c(C)c3c1C(=O)OC3)OC1(C)CC(O)C34OC(O)(CCC3(C)C1C2)OC4(C)C` (stereo unspecified), the “activity, negative = inhibition” value is reported as 3.62% (inactive). With `C/C(=C\CCC(C)CCO)C(=O)OC[C@H]1O[C@@H](O[C@@H]2OC=C(C(=O)O)[C@H]3CC[C@](C)(O)[C@@H]23)C(O)[C@@H](O)C1O` (stereo partly specified) the “activity, negative = inhibition” value was -1.22% (inactive). With `CCN(CCN(C)C)C(=O)CNCc1cc(C(N)=O)ccn1` the “outcome” value was “inactive [at 48.8 µM]”. In the case of `C=C(COC(=O)CC(C)C)C1Cc2cc(C(C)=O)ccc2O1` (stereo unspecified), the “activity, negative = inhibition” value is reported as 0.0599% [at 48.8 µM] (inactive). With `CNc1nc(Cc2ccccc2)nc2c1CCNC[C@@H]2C` the “activity, negative = inhibition” value was -22.9% [at 48.8 µM] (inactive). For `CCC(C)/C=C(C)/C=C/C(=O)C1CCC(O)C(C)(O)C1=O` (stereo unspecified), the “activity, negative = inhibition” value was -6.11% [at 48.8 µM] (inactive). With `C=C(COC(=O)C(C)C)C1Oc2cc(C(C)=O)ccc2C1OC(=O)C(C)C` (stereo unspecified) the “activity, negative = inhibition” value was 2.29% (inactive). `CC1(C)CC[C@]2(C(=O)O[C@@H]3O[C@H](CO)[C@@H](O)[C@H](O)[C@H]3O)[C@H](O)C[C@]3(C)C(=CCC4[C@@]5(C)CC[C@H](O[C@@H]6OC[C@@H](O)[C@H](O)[C@H]6O)[C@@](C)(C(=O)O)C5CC[C@]43C)[C@@H]2C1` (stereo partly specified) was tested, and the “activity, negative = inhibition” value was -2.14% [at 15.3 µM] (inactive).
